Assay outcomes as filed in PubChem.
ABHD5-PLIN5 inh – blocks binding of human ABHD5 to perilipin-5; Q00G26+Q8WTS1; Split G. princeps luciferase complementation, luminescence, 4 h; inhibition, % at 4 µM; 360,000 tested, 0.78% active; AID 602281;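 active = inhibition above the mean inhibition across every tested compound plus 3 SD, cut at about 22% in these data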;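 note: 0% = DMSO only wells and the 100% control is not disclosed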
KKLEB cytotox – counter-screen for CF NF-kB inhibitors: cytotoxicity; KKLEB CF airway cells viability, ATPlite luminescence, overnight; hits give low values; cells stimulated with P. aeruginosa culture filtrate; activity change (cytotoxicity), % at 5 µM; 360,000 tested, 0.36% active;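 active = corrected activity change at or below -50% at 5 µM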
Mdm2 MdmX PPI – disrupts the human Mdm2-MdmX interaction; O15151+Q00987; SaOS-2 split-luciferase Mdm2/MdmX complementation, luminescence; inhibition, % at 8 µM; 330,000 tested, 3% active; AID 485346;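 active = inhibition of at least 50% at 8 µM in the primary screen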
Target sequence (O15151 whole entry, looked up): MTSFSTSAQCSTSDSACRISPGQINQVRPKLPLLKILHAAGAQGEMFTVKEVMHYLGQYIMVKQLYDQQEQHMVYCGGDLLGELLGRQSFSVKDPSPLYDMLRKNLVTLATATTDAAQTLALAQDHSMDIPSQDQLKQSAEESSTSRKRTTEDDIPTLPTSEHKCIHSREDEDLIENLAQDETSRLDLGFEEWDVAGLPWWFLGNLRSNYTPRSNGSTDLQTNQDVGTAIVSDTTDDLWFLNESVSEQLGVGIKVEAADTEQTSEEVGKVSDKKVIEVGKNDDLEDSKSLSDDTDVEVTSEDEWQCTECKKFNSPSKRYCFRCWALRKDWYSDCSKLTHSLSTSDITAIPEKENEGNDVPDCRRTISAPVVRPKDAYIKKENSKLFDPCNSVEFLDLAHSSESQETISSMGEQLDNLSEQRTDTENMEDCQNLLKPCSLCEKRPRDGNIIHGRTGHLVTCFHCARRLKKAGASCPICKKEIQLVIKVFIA
Target sequence (Q00987 whole entry, looked up): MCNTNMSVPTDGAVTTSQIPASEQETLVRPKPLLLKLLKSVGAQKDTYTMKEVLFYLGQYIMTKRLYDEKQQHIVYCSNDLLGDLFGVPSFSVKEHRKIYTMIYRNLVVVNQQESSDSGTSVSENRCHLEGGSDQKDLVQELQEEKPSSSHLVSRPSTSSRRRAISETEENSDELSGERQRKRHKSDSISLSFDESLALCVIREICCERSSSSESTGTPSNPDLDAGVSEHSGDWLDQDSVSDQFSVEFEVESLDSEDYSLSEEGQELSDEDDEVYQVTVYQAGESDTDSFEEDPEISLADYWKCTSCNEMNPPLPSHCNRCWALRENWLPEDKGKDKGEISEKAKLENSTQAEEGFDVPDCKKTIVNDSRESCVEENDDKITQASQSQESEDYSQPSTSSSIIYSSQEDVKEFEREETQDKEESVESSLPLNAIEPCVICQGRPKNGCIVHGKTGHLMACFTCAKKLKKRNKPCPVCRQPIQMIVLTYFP
Peg3 promoter – Peg3 promoter activity inhibition; HeLa PEG-Prom luciferase reporter, luminescence, overnight; inhibition, % at 20 µM; 360,000 tested, 1.7% active;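 active = inhibition of at least 50% at 20 µM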
HIF-2a inh – HIF-2a inhibition. 786-0 RCC cells HIF-2a reporter, luciferase luminescence, overnight. inhibition, % at 18.8 µM. 360,000 tested, 0.72% active. AID 624352;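 active = inhibition of the luminescence signal of 40% or more relative to plate controls, in a single-dose primary screen at 18.75 µM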
CF NFkB block – cystic fibrosis NF-kB activation inhibition; inhibition, % at 5 µM; KKLEB NF-kB-GFP reporter, PAF-induced, GFP fluorescence overnight; 360,000 tested, 0.86% active; AID 588850;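 active = at least 50% inhibition at 5 µM, scaled per plate between neutral and stimulator controls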;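 note: PAF is a Pseudomonas aeruginosa culture filtrate used as stimulus; plate controls were PAF-stimulated DMSO wells for no effect and unstimulated DMSO wells for full effect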
Mdm2 MdmX conf – confirmation of human Mdm2/MdmX interaction inhibitors; shares compounds with Mdm2 MdmX PPI; Mdm2-MdmX binding, luminescent assay; inhibition, % at 8 µM; AID 489028; 10,000 tested, 55% active; in the data active = inhibition above about 40%
FLuc counter – counter-screen for Mdm2/MdmX inhibitors: full-length luciferase | shares compounds with Mdm2 MdmX PPI | SaOS-2 full-length luciferase counterscreen, luminescence | inhibition, % at 8 µM | 6,200 tested, 77% active | AID 504607;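 active = mean inhibition at 8 µM reaching about 37%, which flags the compound as non-specific, limit read from the data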;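 note: p53-null SaOS-2 cells with luciferase driven by a doxycycline-inducible promoter; compound on cells about two nights before reading with doxycycline added after day one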
An asterisk follows results filed as active. Shown are actives, neighbours in structure and some others; about 4.6% of the full set was active somewhere.

CCn1nc(C)cc1-c1nnc(SCC(=O)Nc2ccccc2)n1CCCOC was read as ABHD5-PLIN5 inh 3, KKLEB cytotox 3, Mdm2 MdmX PPI -4, Peg3 promoter 11, HIF-2a inh 16 and CF NFkB block 0.
For CC(=O)c1ccc(NC(=S)N2CCN(CCN3C(=O)c4cccc5cccc(c45)C3=O)CC2)cc1 the results were ABHD5-PLIN5 inh -7, KKLEB cytotox 4, Mdm2 MdmX PPI 28, Peg3 promoter 13, HIF-2a inh -8 and CF NFkB block -25.
Cc1cc(C)n(-c2nc(SCCN(C)C)c3c4c(sc3n2)COC(C)(C)C4)n1 was read as ABHD5-PLIN5 inh 3, KKLEB cytotox -34, Mdm2 MdmX PPI 54*, Peg3 promoter 54*, HIF-2a inh -29, CF NFkB block 6, Mdm2 MdmX conf 58* and FLuc counter 53*.
Cc1c(S(=O)(=O)NC2CCCCC2)c(=O)n(C)c(=O)n1C was read as ABHD5-PLIN5 inh 12, KKLEB cytotox -7, Mdm2 MdmX PPI 13, Peg3 promoter 11, HIF-2a inh 11 and CF NFkB block 7.
Screening CC(=O)c1sc(NC(=O)C2(F)C(F)(F)C(F)(F)C(F)(F)C(F)(F)C2(F)F)nc1C returned ABHD5-PLIN5 inh -4, KKLEB cytotox -52*, Mdm2 MdmX PPI 93*, Peg3 promoter 39, HIF-2a inh -26, CF NFkB block 65*, Mdm2 MdmX conf 85* and FLuc counter 29.
`CN(C)C(=O)C[C@@H]1CC[C@@H](NC(=O)C2CCC2)[C@@H](CO)O1` gave ABHD5-PLIN5 inh 4 and HIF-2a inh 13.
C[C@]12CCC(=O)C=C1CC[C@@H]1[C@@H]2CC[C@@]2(C)[C@H]1CC[C@@]21CCC(=O)O1 was read as ABHD5-PLIN5 inh 7, KKLEB cytotox 4, Mdm2 MdmX PPI 1, Peg3 promoter -5, HIF-2a inh 18 and CF NFkB block 22.
c1ccc(/N=C2\N=C(Nc3ccccn3)c3ccccc32)nc1 was read as ABHD5-PLIN5 inh 0, KKLEB cytotox -19, Mdm2 MdmX PPI 72*, Peg3 promoter 64*, HIF-2a inh -19, CF NFkB block 1 and Mdm2 MdmX conf 5.
For CCn1c(/C=C/N(C)c2ccccc2)[n+](CC)c2ccc(Cl)cc21 the results were ABHD5-PLIN5 inh 4, KKLEB cytotox -8, Mdm2 MdmX PPI 58*, Peg3 promoter 14, HIF-2a inh -4, CF NFkB block 0, Mdm2 MdmX conf 43* and FLuc counter 64*.
`CC(O)CNCc1ccc(-c2ccccc2)cc1` (stereo not drawn) gave ABHD5-PLIN5 inh 4, KKLEB cytotox -3, Mdm2 MdmX PPI -8, Peg3 promoter -11, HIF-2a inh -24 and CF NFkB block 7.
O=C(CC(=O)Nc1ccccn1)Nc1ccccn1 was read as ABHD5-PLIN5 inh -3, KKLEB cytotox -9, Mdm2 MdmX PPI -21, Peg3 promoter -18, HIF-2a inh 2 and CF NFkB block -3.
O=C(N/N=C/c1cc([N+](=O)[O-])ccc1O)c1cccc(NC(=O)c2cccc(Cl)c2)c1 was read as ABHD5-PLIN5 inh -2, KKLEB cytotox -12, Mdm2 MdmX PPI 51*, Peg3 promoter 37, HIF-2a inh 2, CF NFkB block 18, Mdm2 MdmX conf 50* and FLuc counter 41*.
`Cc1cc2c(cc1C)N(C(=O)CSC1=NCCS1)C(C)(C)c1ssc(=S)c1-2` gave ABHD5-PLIN5 inh -20, KKLEB cytotox -8, Mdm2 MdmX PPI 43, Peg3 promoter 35, HIF-2a inh -3 and CF NFkB block -5.
`CCCC12C(=O)C(C)(C(c3ccccc3)=C1c1ccccc1)C1C(=O)N(c3ccc(C)cc3)C(=O)C12` (stereo not drawn) gave ABHD5-PLIN5 inh -2, KKLEB cytotox -3, Mdm2 MdmX PPI 80*, Peg3 promoter -4, HIF-2a inh 11, CF NFkB block 12, Mdm2 MdmX conf 80* and FLuc counter 69*.
COc1ccc2oc(C(=O)OCC(=O)NCc3ccccc3OC)c(C)c2c1 was read as ABHD5-PLIN5 inh 1, KKLEB cytotox 13, Mdm2 MdmX PPI 7, Peg3 promoter 12, HIF-2a inh -4 and CF NFkB block 6.
`CCOc1ccc(-n2nnnc2SCC(=O)Nc2ccc(NC(C)=O)cc2)cc1` gave ABHD5-PLIN5 inh -1, KKLEB cytotox -6, Mdm2 MdmX PPI 57*, Peg3 promoter 12, HIF-2a inh 15, CF NFkB block 3 and Mdm2 MdmX conf 6.
Screening CC(C)C[C@H](NC(=O)c1[nH]cnc1C(=O)N[C@@H](C)c1ccccc1)C(=O)OCc1ccccc1 returned ABHD5-PLIN5 inh -11, KKLEB cytotox 8, Mdm2 MdmX PPI 51*, Peg3 promoter 48, HIF-2a inh 20, CF NFkB block -14 and Mdm2 MdmX conf 21.
Screening N#Cc1ccccc1OCC(=O)N1CCN(S(=O)(=O)c2ccc(Cl)cc2)CC1 returned ABHD5-PLIN5 inh 3, KKLEB cytotox 5, Mdm2 MdmX PPI -14, Peg3 promoter -2, HIF-2a inh 2 and CF NFkB block 2.
O=C1C(Nc2ccccc2)=C(NS(=O)(=O)c2ccccc2)C(=O)c2ccccc21 was read as ABHD5-PLIN5 inh -9, KKLEB cytotox 14, Mdm2 MdmX PPI -14, Peg3 promoter 2, HIF-2a inh -4 and CF NFkB block 31.
COc1ccc(C(=O)NC2CCSc3ccccc32)cc1F (stereo not drawn) was read as ABHD5-PLIN5 inh -7, KKLEB cytotox 11, Mdm2 MdmX PPI -22, Peg3 promoter -36, HIF-2a inh -35 and CF NFkB block 1.
O=c1c2ccccc2sn1-c1ccc(S(=O)(=O)N2CCCC2)cc1 was read as ABHD5-PLIN5 inh -28, KKLEB cytotox -6, Mdm2 MdmX PPI 8, Peg3 promoter -62, HIF-2a inh -80 and CF NFkB block 7.
`COc1nc(Cl)cn(-c2ccc(C)cc2)c1=O` gave ABHD5-PLIN5 inh 0, KKLEB cytotox -7, Mdm2 MdmX PPI -15, Peg3 promoter -6, HIF-2a inh 4 and CF NFkB block 1.
